This passage reports growth results from PubChem BioAssay (NCI).

Among the test systems are DU-145 prostate; K-562 leukemia; MALME-3M melanoma; MDA-MB-231 breast; RXF 393 renal; SF-268 CNS; SF-295 CNS; SF-539 CNS; UACC-257 melanoma; M14 melanoma.
Test in all cases: NCI-60 one-dose screen, 48 h (100 = growth as untreated, 0 = no growth, -100 = all killed)
Conditions in all cases: 10 µM

Molecules are shown by their SMILES. Where “and” joins values, the source holds several entries; their conditions need not be identical. Equal values may be shown once. Compounds without any hit were thinned out: in the full panel of roughly 83,000, 20% have a hit.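 A percent growth of 40 corresponds to 60% growth inhibition; 0 means no net growth; -100 means all cells died. Active threshold: below 10.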 Calls of active or inactive are those of the source.

For `CC/C(=C/c1ccc(OC)cc1)[N+](=O)[O-]`, the growth was 31.5% (inactive) with DU-145 prostate; 5.85% (active) in the test on K-562 leukemia; -36.1% (active) in the test with MALME-3M melanoma; -18.5% (active) in the test on MDA-MB-231 breast; -79.7% (active) in the test on RXF 393 renal; 38% (inactive) with SF-268 CNS. The growth is 98.1% (inactive) with SF-295 CNS, -19.6% (active) with SF-539 CNS, 4.44% (active) in the test with UACC-257 melanoma and 19.9% (inactive) in the test on M14 melanoma.

For `C[C@]12CC[C@H]3[C@@H](CCC4=CC(=O)CC[C@@H]43)[C@@H]1CC[C@@H]2OC(=O)N(CCCl)N=O`, the growth with DU-145 prostate is 1.81% (active); in the test with K-562 leukemia, 29.5% (inactive); in the test on MALME-3M melanoma, 91.7% (inactive); with MDA-MB-231 breast, 76.3% (inactive); in the test with RXF 393 renal, 69.9% (inactive); in the test on SF-268 CNS it was 23.7% (inactive). Also, the growth is 12.3% (inactive) in the test on SF-295 CNS, -0.439% (active) in the test on SF-539 CNS, 84.4% (inactive) with UACC-257 melanoma and 49% (inactive) in the test with M14 melanoma.

As for `COc1ccccc1/C=C/[N+](=O)[O-]`, the growth in the test on DU-145 prostate was 48.2% (inactive); in the test with K-562 leukemia, 33.8% (inactive); in the test with MALME-3M melanoma, 97.5% (inactive); in the test with MDA-MB-231 breast it was 73% (inactive); with RXF 393 renal it was 1.37% (active); in the test on SF-268 CNS it was 76.1% (inactive). The growth was 93.9% (inactive) with SF-295 CNS, 64% (inactive) in the test on SF-539 CNS, 71.8% (inactive) with UACC-257 melanoma and 59.8% (inactive) in the test with M14 melanoma.

For `COc1cc(/C=C/[N+](=O)[O-])cc(OC)c1OC`, the growth with DU-145 prostate was 9.73% (active); in the test with K-562 leukemia, 5.19% (active); in the test on MALME-3M melanoma, -30.2% (active); with MDA-MB-231 breast, 34% (inactive); with SF-268 CNS, 28.6% (inactive); in the test on SF-295 CNS it was 69% (inactive). For the same compound, the growth is -61.3% (active) with SF-539 CNS, -15.8% (active) in the test on UACC-257 melanoma and -6.32% (active) in the test on M14 melanoma.

As for `CCCCCCCC[N+]12CN3CN(CN(C3)C1)C2`, the growth was 101% (inactive) in the test on DU-145 prostate; 124% (inactive) in the test with K-562 leukemia; 98% (inactive) in the test on MALME-3M melanoma; 105% (inactive) with RXF 393 renal; 95% (inactive) in the test with SF-268 CNS; 95.6% (inactive) with SF-295 CNS. In addition, the growth with SF-539 CNS is 92.7% (inactive); in the test on UACC-257 melanoma, 98.9% (inactive); in the test on M14 melanoma it was 89.5% (inactive).

On to `O=S(=O)(F)c1ccc(Cl)cc1`, for which the growth in the test with DU-145 prostate is 130% (inactive); in the test with K-562 leukemia, 112% (inactive); in the test with MALME-3M melanoma, 123% (inactive); with MDA-MB-231 breast, 115% (inactive); with RXF 393 renal, 112% (inactive); with SF-268 CNS, 97.6% (inactive). Also, the growth in the test with SF-295 CNS was 114% (inactive); in the test on SF-539 CNS it was 99.7% (inactive); in the test with UACC-257 melanoma it was 99.1% (inactive); with M14 melanoma it was 104% (inactive).

Regarding `CN(C)CC1(N)C(=O)NC(=O)NC1=O`, the growth is 99.3% (inactive) in the test with K-562 leukemia; 108% (inactive) with MALME-3M melanoma; 98.7% (inactive) in the test with MDA-MB-231 breast; 101% (inactive) with RXF 393 renal; 103% (inactive) with SF-268 CNS; 98.8% (inactive) in the test on SF-295 CNS. Further, the growth in the test on SF-539 CNS was 99% (inactive); with UACC-257 melanoma, 87.4% (inactive); with M14 melanoma, 102% (inactive).

As to `O=c1[nH]c2ccccc2n1C1CCN(CCCC(c2ccc(F)cc2)c2ccc(F)cc2)CC1`, the growth in the test with DU-145 prostate is 56.7% (inactive) and 53.3% (inactive); with K-562 leukemia it was -62.4% (active) and -55.3% (active); in the test on MALME-3M melanoma it was -8.01% (active) and -56.3% (active); in the test on MDA-MB-231 breast, 40% (inactive) and 45.2% (inactive); with RXF 393 renal, 52.9% (inactive) and -40.4% (active); in the test on SF-268 CNS, 23.6% (inactive) and 70.8% (inactive). The growth with SF-295 CNS is 6.63% (active) and 25.3% (inactive); in the test with SF-539 CNS it was 77.3% (inactive) and -66.9% (active); in the test with UACC-257 melanoma it was -27.7% (active) and 24.7% (inactive); with M14 melanoma, 14.9% (inactive).

In the case of `NC(=O)c1cc([N+](=O)[O-])c(Cl)c([N+](=O)[O-])c1`, the growth with DU-145 prostate is 65.5% (inactive); in the test on MALME-3M melanoma it was 71.3% (inactive); in the test with MDA-MB-231 breast it was 92.2% (inactive); with RXF 393 renal it was 93.8% (inactive); in the test on SF-268 CNS it was 101% (inactive); in the test on SF-295 CNS it was 115% (inactive). Besides, the values for the growth with SF-539 CNS, in the test with UACC-257 melanoma and in the test on M14 melanoma were 98.1% (inactive), 105% (inactive) and 78.6% (inactive), respectively.

As to `CS(=N)(=O)CCC(N)C(=O)O` (stereo unspecified), the growth in the test on DU-145 prostate was 122% (inactive); in the test on K-562 leukemia, 97.2% (inactive); in the test with MALME-3M melanoma it was 103% (inactive); with MDA-MB-231 breast it was 109% (inactive); in the test on SF-268 CNS it was 119% (inactive); in the test with SF-295 CNS it was 97.1% (inactive). In addition, the growth is 109% (inactive) in the test on SF-539 CNS, 105% (inactive) with UACC-257 melanoma and 108% (inactive) with M14 melanoma.

Take `CCOP(=O)(OCC)C(O)c1ccccc1Cl` (stereo unspecified): the growth in the test on DU-145 prostate is 97.7% (inactive); with K-562 leukemia it was 97.7% (inactive); in the test on MALME-3M melanoma, 86.8% (inactive); in the test with MDA-MB-231 breast, 118% (inactive); with SF-268 CNS it was 100% (inactive); with SF-295 CNS it was 112% (inactive). The growth with SF-539 CNS is 91.1% (inactive); in the test with UACC-257 melanoma, 106% (inactive); in the test on M14 melanoma, 103% (inactive).

As for `COC12c3c(C)cc(O)c4c(=O)occ(c34)C(=O)C1C13COC(=O)c4c(O)cc(C)c(c41)C(=O)C2C3OC(C)=O` (stereo unspecified), the growth was 113% (inactive) with DU-145 prostate; 97.8% (inactive) in the test on K-562 leukemia; 92.7% (inactive) in the test on MALME-3M melanoma; 100% (inactive) with MDA-MB-231 breast; 115% (inactive) with RXF 393 renal; 100% (inactive) in the test with SF-268 CNS. Moreover, the growth in the test with SF-539 CNS is 95.9% (inactive); in the test with UACC-257 melanoma, 106% (inactive).

As for `O=[N+]([O-])c1cc[n+]([O-])c2ccccc12`, the growth was 0.325% (active) in the test on K-562 leukemia; -69% (active) in the test with MALME-3M melanoma; -45.1% (active) in the test with MDA-MB-231 breast; -87.1% (active) with RXF 393 renal; 3.65% (active) in the test on SF-268 CNS; -17.7% (active) in the test on SF-295 CNS. The growth is -35% (active) with SF-539 CNS, -47.1% (active) in the test on UACC-257 melanoma and -92.9% (active) in the test on M14 melanoma.
